This is a sample that favours compounds with a hit; in the whole collection about 4.2% have one here.
RecA splice inh: Mtb RecA intein splicing inhibition; inhibition, % (test concentration not listed); P9WHJ3; cell-free RecA intein splicing, fluorescence; AID 2221; hit rate 0.75% among 290,000; in the data active = inhibition above about 30%;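 also: 0% = vehicle wells and 100% = reference inhibitor control wells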
CCHFV vOTU inh: blocks the CCHF virus ovarian tumor domain protease; hit rate 0.55% among 370,000; AID 651958; inhibition, % at 11.5 µM; CCHFV vOTU protease, Pep-AMC fluorescence; in the data active = inhibition above about 30%; also: 0% = vehicle wells with enzyme and 100% = no enzyme wells
FBA Mtb inh: inhibits M. tuberculosis FBA enzyme; inhibition, % at 1 µM; hit rate 2.3% among 360,000; AID 588726; purified M. tuberculosis FBA, fluorescence read-out; P9WQA3;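 also: 0% = vehicle and 100% = reference inhibitor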
Target sequence (P9WQA3 whole entry, looked up): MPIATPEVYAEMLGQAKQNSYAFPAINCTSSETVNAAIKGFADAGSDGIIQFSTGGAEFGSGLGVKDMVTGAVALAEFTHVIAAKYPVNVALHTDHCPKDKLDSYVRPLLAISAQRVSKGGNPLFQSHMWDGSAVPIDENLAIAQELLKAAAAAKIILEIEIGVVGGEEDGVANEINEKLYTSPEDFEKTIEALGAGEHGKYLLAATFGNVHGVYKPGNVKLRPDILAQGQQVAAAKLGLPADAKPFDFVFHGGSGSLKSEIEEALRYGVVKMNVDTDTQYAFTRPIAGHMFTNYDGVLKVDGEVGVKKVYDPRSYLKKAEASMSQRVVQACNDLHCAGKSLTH
GDH-TPI counter-1: GDH-TPI coupled enzyme inhibition counter-screen; GDH-TPI coupled enzyme counterscreen, NADH absorbance; inhibition, % at 4.8 µM; hit rate 1.2% among 360,000; AID 588335; in the data active = inhibition above about 30%;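 also: 0% = DMSO wells and 100% = wells lacking the enzyme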
Mtb FBA inh conf: Mtb FBA inhibition, confirmed; AID 651616; hit rate 78% among 5,600; purified M. tuberculosis FBA, fluorescence read-out; inhibition, % at 1 µM; shares compounds with FBA Mtb inh;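 also: 0% = vehicle wells and 100% = reference inhibitor wells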
GDH-TPI counter-2: counter-screen for M. tuberculosis FBA inhibitors: GDH-TPI coupled enzyme inhibition; GDH-TPI coupled enzyme counterscreen, fluorescence; hit rate 81% among 5,600; AID 652141; inhibition, % at 1 µM; shares compounds with FBA Mtb inh; in the data active = inhibition above about 10%
GDH-TPI dose: inhibits GDH-TPI coupling enzymes in dose response; IC50, µM; hit rate 79% among 170; GDH-TPI coupled enzyme assay, fluorescence, artifact counterscreen; shares compounds with FBA Mtb inh; call rule not given here
* marks the source's active call; other numbers are inactive results; nt = no result shown; + = active, no number. Rule as the data show it, unless noted: active = inhibition above about 27%; inactive = the rest.

SMILES	RecA splice inh	CCHFV vOTU inh	FBA Mtb inh	GDH-TPI counter-1	Mtb FBA inh conf	GDH-TPI counter-2	others
CC1(C)Cc2c(c(-c3ccco3)[nH]c(=O)c2C#N)CO1	-3	-2	14	13	nt	nt
CC(C)=CC(=O)O[C@@H]1Cc2c(ccc3ccc(=O)oc23)OC1(C)C	nt	-14	33*	16	35*	26*
Cc1cc2nc(-c3ccc(SCc4ccccn4)nc3)[nH]c2cc1C	0	-32	41*	38*	54*	51*
c1ccc(-c2csc3ncnc(NCCN4CCOCC4)c23)cc1	0	13	3	7	nt	nt
CC(CCN1CCN(c2ccc(F)cc2)CC1)c1ccccc1 (stereo not given)	-4	17	0	8	nt	nt
CCN(CC)CC(=O)Nc1ccc(-c2nc3cc(NC(=O)CN(CC)CC)ccc3o2)cc1	0	-30	88*	16	+	150*
COc1ccc(-c2cc(C(=O)OCC(=O)N3CCOCC3)c3ccccc3n2)cc1	nt	-5	19	22	nt	nt
COc1ccc2oc(C(=O)OC(C)C(=O)N(C)c3ccccc3)c(C)c2c1 (stereo not given)	-2	-19	31*	8	+	+
N#CC1(C#N)C(c2ccccc2)OC23CCCCC2C1(C#N)C(=N)O3 (stereo not given)	-311	-55	75*	0	58*	64*
CCN1CCN(c2ccc(S(=O)(=O)N3CCOCC3)cc2NC(=O)CC(NC(C)=O)c2ccccc2)CC1 (stereo not given)	nt	-9	3	-2	nt	nt
O=C(CN1CCCC1)Nc1ccc(-c2nc3cc(NC(=O)CN4CCCC4)ccc3o2)cc1	2	-75	107*	24	30*	24*
COc1ccc2oc(C(=O)OC(C)C(=O)N3CCC(C)CC3)c(C)c2c1 (stereo not given)	nt	-21	44*	10	+	+
Cc1ccc(CN2CC(C(=O)Nc3ncccc3C)CC2=O)cc1 (stereo not given)	-3	-10	-3	2	nt	nt
COc1ccc2c(C)cc(=O)oc2c1C	3	-11	54*	2	+	196*
O=C1c2cccc3cccc(c23)C(=O)N1CC1CCCO1 (stereo not given)	2	-4	31*	10	52*	28*
CN(CCOC(=O)c1cc2ccccc2o1)C1CN(Cc2cn(Cc3ccccc3Cl)nn2)S(=O)(=O)C1 (stereo not given)	nt	0	nt	nt	nt	nt
C/C(=N\NC(=O)c1cc2ccccc2cc1O)c1ccccn1	-2	28	4	20	nt	nt
COC(=O)c1cc2c(=O)n3ccccc3nc2n(Cc2cccnc2)c1=N	-141	nt	nt	nt	nt	nt
CCOC(=O)c1sc2ncnc(N3CCN(c4ccc(OC)cc4)CC3)c2c1C	1	5	1	6	nt	nt
CC/C(=N/NC(=O)c1ccccc1)c1ccc(OCCN2CCOCC2)cc1	1	3	31*	3	91*	57*
COc1ccc(-n2ncc(C(C)NS(=O)(=O)c3cc(F)ccc3C)c2C)cc1 (stereo not given)	3	-7	0	1	nt	nt
Cc1cccc2c1-c1sc(C(=O)Nc3nccs3)cc1CO2	-3	-41	42*	2	1	-1
COc1ccc(-c2nc(C#N)c(NCc3cccnc3)o2)cc1OC	-2	-8	30*	14	53*	39*
Nc1ccc2nc(CCCCCCc3nc4ccc(N)cc4[nH]3)[nH]c2c1	7	12	7	5	nt	nt
COc1cc(-c2[nH]nc3c2C(c2ccoc2)C(C#N)=C(N)O3)cc(OC)c1OC (stereo not given)	nt	11	-1	10	nt	nt
SMILES	RecA splice inh	CCHFV vOTU inh	FBA Mtb inh	GDH-TPI counter-1	Mtb FBA inh conf	GDH-TPI counter-2	others
COc1ccc(-c2c(C)oc3c(CN4CCN(CCO)CC4)c(O)ccc3c2=O)cc1OC	-7	-14	31*	12	64*	58*
COc1ccc(C2Nc3ccccc3C(=O)N2c2ccccc2)cc1CN1CCOCC1 (stereo not given)	-5	-46	45*	9	0	-5
COc1ccccc1CNC(=O)COC(=O)CSc1ccc(C)c(C)c1	nt	5	-1	3	nt	nt
C=CCN(CC=C)Cc1c(O)ccc2c(=O)c(-c3ccccc3)coc12	-1	-48	53*	15	34*	27*
COc1ccc(S(=O)(=O)N2CCC(C(=O)N3CCCCC3)CC2)cc1OC	nt	-5	2	4	nt	nt
COc1cccc(-c2cnc(C(O)c3ccc(CN4CCCC4)cc3)[nH]2)c1 (stereo not given)	nt	10	1	4	nt	nt
COc1ccc(N2C(=O)c3ccccc3NC2(C)C)cc1	-1	-29	25	1	nt	nt
CCNC(=O)NC(=O)C(C)OC(=O)c1oc2ccc(OC)cc2c1C (stereo not given)	2	-3	44*	22	2	-5
C=CC1CN(C(=O)OCC(Cl)(Cl)Cl)C2CC3c4ccc(OC)cc4NC3C3CC1C2CO3 (stereo not given)	15	nt	3	3	nt	nt
NC(=O)c1csc(CCNC(=O)c2ccccc2)n1	nt	5	-2	-1	nt	nt
CCS(=O)(=O)Nc1ccccc1C(N)=O	1	-16	44*	-3	14	0	GDH-TPI dose=4.3*
COc1ccc(C(=O)N[C@H](C(=O)Nc2cccc(S(=O)(=O)N3CCOCC3)c2)C(C)C)cc1	nt	-8	1	9	nt	nt
CC(C)C(=O)Nc1ccc2c(c1)C(=O)N(CCC(=O)O)C2=O	-1	-43	40*	6	97*	81*
Cc1c(Br)c(=O)oc2cc(OCC(=O)N3C[C@H]4C[C@@H](C3)c3cccc(=O)n3C4)ccc12	nt	-20	40*	22	54*	65*
CCOC(=O)N1CCN(C(=O)c2ccc3nc4ccc(Cl)cc4c(=O)n3c2)CC1	-24	-29	12	7	nt	nt
c1coc(-c2ccc3nncn3c2)c1	nt	9	1	-9	nt	nt
CCNC(=O)/C(C#N)=C/c1c(N2CCOCC2)nc2ccccn2c1=O	-73	-36	42*	5	176*	136*
C[C@H]1CN([C@@H](C)CO)C(=O)c2cc(/C=C/c3ccccc3)cnc2O[C@H]1CN(C)C(=O)c1cccc(F)c1	nt	-27	64*	3	66*	58*
C=C(C)Cn1c(N2CCCC2)nc2c1c(=O)n(C)c(=O)n2C	1	-8	33*	3	157*	109*
C=CCSc1nnc(NC(=O)CCN2C(=O)C3CC=CCC3C2=O)s1 (stereo not given)	nt	12	-1	4	nt	nt
COc1ccccc1-c1cc(NC(C)=O)c2ncc(-c3ccc(S(C)(=O)=O)cc3)n2c1	nt	-34	59*	16	71*	62*
N#Cc1nc(COc2ccccc2)oc1NCCN1CCOCC1	-2	10	3	-5	nt	nt

Assay outcomes (PubChem)
